# Laboratory results from PubChem BioAssay AID620 (Sanford-Burnham Center for Chemical Genomics, 2007).
# The campaign covered roughly 87,000 compounds. About 360 (0.41%) were called active. The sample holds actives, similar compounds and a random draw of the others, so the mix is not that of the screen. Values without a mark were called inactive. No stated cut-off is given here; in the data, active means cytotoxicity above about 50%; inactive means the rest.
# Experiment: cytotoxicity in HT1080 fibrosarcoma cells, cell-based, fluorescence readout (AID 620);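 further: cells exposed to compound overnight then 4 h with Alamar Blue; 0% = vehicle DMSO and 100% = killing control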
# Conditions: HT1080 viability, at 10 µM, stronger effect = higher value
row,Structure (SMILES),cytotoxicity
1,COCCOC(=O)c1[nH]c2c(c1C)C(=O)CC(c1ccc(F)cc1)C2 (stereo not given),-9%
2,CCn1cnc2scc(-c3ccccc3)c2c1=O,6%
3,CCNC(=O)c1ccccc1-c1nc(-c2ccccc2Cl)no1,-5.2%
4,COc1ccc(-n2cnc3cc(NCc4cccs4)ccc32)cc1,1.1%
5,O=S(=O)(c1ccccc1)N1CCN(S(=O)(=O)c2ccccc2)C1,-4.1%
6,Cc1cc(C(=O)CSc2nncs2)c(C)n1-c1ccc2c(c1)OCO2,24.4%
7,CCOc1ccc(NC(=O)Cn2nnc(C(=O)NCc3ccco3)c2N)cc1,11.4%
8,O=C(Nc1ccc(N2CCOCC2)c(Cl)c1)c1cccc(F)c1,22.9%
9,CCOC(=O)N1CCN(C(=O)c2ccc3c(c2)sc2nc(-c4ccccc4)cn23)CC1,0.3%
10,COc1ccc(C2=NOC(C(=O)NCc3cccs3)C2)cc1OC (stereo not given),59.8% (active)
11,COC(=O)c1ccc(Oc2nc(C)cc(Oc3ccccc3)n2)cc1,11.3%
12,Cc1cc(NC(=O)COc2ccccc2)n(-c2ccccc2)n1,7.7%
13,CCOC(=O)CSC1=C(C#N)C(c2ccc(C)s2)CC(=O)N1 (stereo not given),58% (active)
14,O=C(CCn1cccc1)Nc1ccccc1F,-5.1%
15,c1ccc(Nc2ccccn2)cc1,-6.8%
16,Cc1ccnc(NS(=O)(=O)c2ccc(Oc3ccccc3)cc2)c1,7.3%
17,O=S(=O)(c1ccc(N2CCC(c3ccc(Cl)cc3)=N2)cc1)N(CCO)CCO,-11.6%
18,CCOC(=O)CNc1c(-c2ccc(OC)cc2)nc2ccc(Cl)cn12,73.3% (active)
19,Cc1ccc(S(=O)(=O)N2CCN(C(=O)c3ccc(OCc4c(C)noc4C)cc3)CC2)cc1,-2.3%
20,Cc1ccc(NC(=O)c2nnn(CC(=O)Nc3ccccc3)c2N)cc1C,-2.3%
21,COc1ccc(-c2cc(N)n(S(=O)(=O)c3c(F)c(F)c(F)c(F)c3F)n2)cc1OC,59.5% (active)
22,Cc1nn(C)c(C)c1NC(=O)c1ccnn1C,-16.7%
23,COc1ccccc1N1CCN(C(=O)c2cc3sccc3n2C)CC1,-5.4%
24,CC1=C(C)CC(C(=O)NCC(=O)c2ccccc2)C(C(=O)O)C1 (stereo not given),-5%
25,CCOc1ccc(N(C(=O)Cn2nnc3ccccc32)C(C(=O)NC(C)(C)CC)c2cccn2C)cc1 (stereo not given),15%
26,COc1ccc(NC(=O)c2ccco2)c(NC(=O)Cc2cccs2)c1,-0.8%
27,Cc1cc2c(c(C)nn2-c2ccccc2)c(=O)o1,-11.4%

row,Structure (SMILES),cytotoxicity
1,CCCCCCN(C(=O)CCCCCN1C(=O)NC(c2ccc([N+](=O)[O-])cc2)C(C(=O)OCc2ccccc2)=C1C)C(C(=O)NCCCC)c1ccc(OCC(=O)OC)c(C(=O)OC)c1 (stereo not given),-7.3%
2,O=C(c1ccco1)N1CCN(C(=O)N2c3ccccc3Sc3ccccc32)CC1,60.9% (active)
3,CCCOc1c(OC)cccc1C1CC(=O)Nc2cc3c(cc21)OCO3 (stereo not given),-2.6%
4,COc1ccc(-n2nnnc2S(=O)(=O)CC(=O)N2CCCCC2)cc1,54.3% (active)
5,Cc1[nH]c(=O)[nH]c(=O)c1S(=O)(=O)N1c2ccc(F)cc2CCC1C (stereo not given),-0.4%
6,CC12CCC(C(=O)N3CCN(Cc4ccccc4)CC3)(OC1=O)C2(C)C (stereo not given),0.4%
7,Cc1ccc(NC(=O)/C(C#N)=C/c2cccs2)c(C)c1,-7.9%
8,O=C(CNC(=O)c1ccc(Br)o1)Nc1cccc(-c2cnc3ccccc3n2)c1,-7.7%
9,CS(=O)(=O)N1CCN(c2ccccc2NC(=O)c2ccc(-c3ccc(Cl)cc3Cl)o2)CC1,6%
10,Cc1ccc2c(c1)c1c3n2CCN(C(=O)CN2CCN(C)CC2)C3CCC1 (stereo not given),12.8%
11,CCOc1cccc(N2C(=O)CC(N3CCC(C(N)=O)(N4CCCCC4)CC3)C2=O)c1 (stereo not given),-6.9%
12,CCOC(=O)C1=C(C)NC(SCC(=O)O)=C(C#N)C1c1ccco1 (stereo not given),-8%
13,Cc1c(C(=O)N2CCOCC2)[nH]c2c1C(=O)CC(c1ccccc1Cl)C2 (stereo not given),34.2%
14,CC(=O)c1cccc(NC(=O)c2cc3ccccn3n2)c1,6.1%
15,c1cc2c(cc1C1CCCCC1)c1c3n2CCCNC3CCC1 (stereo not given),69.7% (active)
16,CN1C(=O)CSc2ccc(NC(=O)N3CCc4ccccc43)cc21,64.2% (active)
17,CCOC(=O)c1c(NC(=O)CSc2nnc(-c3ccccc3C)n2C)sc(C(C)=O)c1C,-23.9%
18,COC(=O)Nc1cc(C)nc2ccccc12,-9.1%
19,O=C(CCl)Nc1cc(-c2ccccc2)nn1-c1ccccc1,54.1% (active)
20,Clc1cccc(-c2nnc(SC/C=C/c3ccccc3)n2Cc2ccco2)c1,-0.5%
21,Cc1onc(-c2ccccc2)c1C(=O)Nc1ccccc1N1CCOCC1,3.3%
22,O=C(CSc1nnc(-c2ccccn2)n1Cc1ccccc1)Nc1ccc2c(c1)OCO2,3.3%
23,O=C(Cn1c(CC(=O)N2CCCC2)nc2ccccc21)NCc1ccccc1,3%
24,CCOC(=O)c1[nH]c(C)c(C(=O)Nc2cc(OC)ccc2OC)c1C,58% (active)
25,COc1ccc(N2CC(O)=C(c3nc4ccccc4s3)C2=N)c(OC)c1,-0.1%
26,CC(C)Cn1c(N)c(S(=O)(=O)c2cccs2)c2nc3ccccc3nc21,30.5%
27,NC(=O)c1ccccc1OCC(=O)NS(=O)(=O)c1ccc(Cl)cc1,-12.8%

row,Structure (SMILES),cytotoxicity
1,CCCCOc1ccc(C(=O)N2CC(C)OC(C)C2)cc1 (stereo not given),-6.4%
2,Nc1ccc(-c2nc3ccccc3[nH]2)cc1,-3.5%
3,CCOc1ccccc1NC(=O)C(CC(C)C)NC(=O)C1CCC(C)CC1 (stereo not given),4.7%
4,CCCCCOc1ccc(Br)cc1/C(C)=N/NC1=NCCN1,74.8% (active)
5,COc1ccc2nc(-c3cccc(N)c3)[nH]c2c1,33.4%
6,Cn1cnnc1SCC(=O)Nc1ccccc1,5.5%
7,O=C(c1ccco1)N1c2ccccc2Sc2ccccc21,0.2%
8,N#CC1=C2SCC(O)(c3ccccc3)N2C(=O)CC1c1ccccc1 (stereo not given),63.1% (active)
9,CCN1C(=O)/C(=C2\C=Cc3ccccc3N2CC)OC1=S,5.1%
10,O=C(N1CCN(c2ccccn2)CC1)N1c2ccccc2Sc2ccccc21,59.7% (active)
11,O=C(NCc1ccncc1)Nc1ccc(F)cc1,14.7%
12,O=C(CSc1nnc(COc2ccc(F)cc2)o1)N1c2ccccc2CCc2ccccc21,-8%
13,COc1cccc(N2CCN(c3ncnc4c3[nH]c3ccc(F)cc34)CC2C)c1 (stereo not given),54.2% (active)
14,CCOc1ccccc1NC(=O)N1CCC(c2nc3ccccc3[nH]2)CC1,2.8%
15,CC1CCCN(S(=O)(=O)c2ccc(NC(=O)CN3CCN(C)CC3)cc2)C1 (stereo not given),-6.1%
16,Cc1ncc(S(=O)(=O)c2ccc(Cl)cc2)c(-c2ccccc2)n1,18.2%
17,Cc1ccc(S(=O)(=O)NCc2cccnc2)s1,-11.9%
18,Cc1csc(NC(=O)c2cc3c(s2)CCCCC3)n1,-7.3%
19,O=C(Nc1ccc(N2CCCC2)c(Cl)c1)c1ccc(Br)o1,12.7%
20,COC(=O)[C@H](CCSC)NC(=O)Nc1ccc(OC)c(Cl)c1,-10.8%
21,CSc1cc(-c2ccc(Cl)cc2)n(Cc2ccccc2)c(=O)c1C#N,-8.7%
22,O=C(CN1CCc2ccccc2C1)Nc1ccccc1N1CCCCCC1,-18.8%
23,OCCN1CCN(CCCN2c3ccccc3Sc3ccc(Cl)cc32)CC1,22.8%
24,COc1ccccc1-c1cc(C(F)(F)F)nc(S(=O)(=O)CCCC(=O)N2CCCCC2C)n1 (stereo not given),18.6%
25,COc1ccc(NC(=O)c2oc3ccccc3c2NC(=O)COc2ccccc2OC)c(OC)c1,-4.5%
26,CC(C)Sc1nc(-c2ccccc2)cc(=O)[nH]1,16.9%
27,Cc1c(C(=O)OC2CCCCC2)[nH]c2c1C(=O)CC(C)(C)C2,-1.3%

row,Structure (SMILES),cytotoxicity
1,CCOc1ccc(-c2nnc3n2N=C(c2ccc(OC)cc2)CS3)cc1,11.5%
2,COc1ccc2[nH]cc(C(=O)N3CCCCC3)c(=O)c2c1,-0.4%
3,Cc1occc1-c1nnc(SCC(=O)c2ccc(F)cc2)n1Cc1ccco1,-0.9%
4,Cc1ccc(S(=O)(=O)Nc2cccc3cccnc23)cc1,-3%
5,Cc1cc(C(=O)NCCCN2CCN(C3CCCCC3)CC2)n(-c2ccccc2)n1,13.2%
6,COC(=O)c1ccc(C(=O)OC)c(NC(=O)CSc2nc(-c3ccco3)cc(C(F)(F)F)n2)c1,5.6%
7,COC(=O)N1[C@H](C)C=C[C@]1(Cc1ccccc1)C(=O)O,90.8% (active)
8,CCSc1nnc(NC(=O)CSc2nccn2-c2cccc(C)c2C)s1,-8.3%
9,CN1C(=O)CC(Sc2ncccc2C(=O)O)C1=O (stereo not given),1.8%
10,Cc1ccc(-c2noc(CCCN3C(=O)c4ccccc4C3=O)n2)cc1,-3.5%
11,Cc1ccc(Oc2cc(-n3nc(C)cc3C)ncn2)cc1,-3.6%
12,CCC(C)[C@H](NC(=O)NCc1cccs1)C(=O)O (stereo not given in full),8.7%
13,COC(=O)c1sc(NC(=O)c2oc3ccccc3c2C)nc1C,-14.4%
14,COc1cc([C@@H]2c3cc4c(cc3[C@H](O)[C@H]3COC(=O)[C@H]23)OCO4)cc(OC)c1OC,68.5% (active)
15,Nc1ccc(C(=O)n2c3ccccc3c3ccccc32)cc1,52.6% (active)
16,CCC(=O)Nc1nonc1-c1nc2ccccc2n1Cc1cccc2ccccc12,56.3% (active)
17,COc1ccccc1-n1cnc2cc(NCc3cccs3)ccc21,60% (active)
18,O=C(NCc1ccccn1)C1CCCN(Cc2cnn(-c3ccccc3)c2-n2cccc2)C1 (stereo not given),-8.2%
19,CN1CCN(CCCN2c3ccccc3Sc3ccc(Cl)cc32)CC1,6%
20,O=C(c1ccccc1-c1ccccc1)N1CCCC1,7.3%
21,Cc1nc2ccc(NC(=O)Cc3ccsc3)cc2s1,-7.3%
22,Cc1c(C(=O)OCc2ccccc2)[nH]c2c1C(=O)CC(c1ccco1)C2 (stereo not given),67.8% (active)
23,Cc1cc(C)nc(N2CCN(c3nc(C)nc4c3oc3ccccc34)CC2)n1,-3.6%
24,CCC(C)(C)n1c(=O)[nH]c2c(c1=O)CCC2,25.2%
